# Columns and labels:
# Assay type in all cases: functional
# [1] = target: Solute carrier family 2, facilitated glucose transporter member 1 (Homo sapiens) (UniProt P11166); test: ST_JUDE_LEISH: Cytotoxicity at 2uM final concentration against transgenic Leishmania Mexicana promastigotes LmGLUT1 that are glucose transport deficient and complemented with the human glucose transporter GLUT1. Activity is measured by DNA content using SYBR green in vitro
# [2] = target: Hexose transporter 1 (Plasmodium falciparum) (UniProt O97467); test: ST_JUDE_LEISH: Cytotoxicity at 2uM final concentration against transgenic Leishmania Mexicana promastigotes LmPfHT that are glucose transport deficient and complemented with the Plasmodium falciparum hexose transporter. Activity is measured by DNA content using SYBR green in vitro
# [3] = target: Glucose transporter (Leishmania mexicana) (UniProt O61059); test: ST_JUDE_LEISH: Cytotoxicity at 2uM final concentration against transgenic Leishmania Mexicana promastigotes LmGT2 that are glucose transport deficient and complemented with the L. Mexicana glucose transporter 2. Activity is measured by DNA content using SYBR green in vitro
# Solute carrier family 2, facilitated glucose transporter member 1 (Homo sapiens), sequence (P11166 whole entry): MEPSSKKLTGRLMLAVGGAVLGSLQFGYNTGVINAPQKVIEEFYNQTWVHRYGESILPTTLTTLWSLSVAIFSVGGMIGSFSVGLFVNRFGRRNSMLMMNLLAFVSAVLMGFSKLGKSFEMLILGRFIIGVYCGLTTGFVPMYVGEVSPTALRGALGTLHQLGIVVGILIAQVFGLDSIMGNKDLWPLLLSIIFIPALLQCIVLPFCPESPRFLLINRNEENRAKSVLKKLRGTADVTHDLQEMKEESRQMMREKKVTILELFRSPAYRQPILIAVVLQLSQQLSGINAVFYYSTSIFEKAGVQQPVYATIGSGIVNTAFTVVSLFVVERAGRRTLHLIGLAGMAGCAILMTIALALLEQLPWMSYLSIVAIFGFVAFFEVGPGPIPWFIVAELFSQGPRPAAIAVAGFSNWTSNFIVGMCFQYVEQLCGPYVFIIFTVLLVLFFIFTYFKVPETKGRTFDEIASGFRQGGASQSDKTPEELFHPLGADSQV
SMILES,inhibition [1] [%],inhibition [2] [%],inhibition [3] [%]
CCCCCCNCc1c(O)ccc2c(CNCCCCCC)c(O)ccc12,-0.62,-0.78,0.36
CC(C)NCc1ccc(-c2ccc(-c3nc4cc(F)ccc4[nH]3)cc2)cc1,7.9,8.81,6.75
CCCCNCc1ccc(-c2nc(CN(CCCn3ccnc3)C(=O)C3COc4ccccc4O3)cs2)cc1 (stereo unspecified),0.43,4.78,-0.46
CCOC(=O)/C(=N\OC(C(=O)OC(C)(C)C)c1ccccc1)c1csc(NC(c2ccccc2)(c2ccccc2)c2ccccc2)n1 (stereo unspecified),0.73,1.43,0.99
O=C(NCCN1CCC(NC(=O)c2ccc(-c3ccccn3)s2)CC1)c1cccc(C(F)(F)F)c1,3.66,2.93,3.43
CNC(=O)NC1=NC(C)(C)N(OCc2ccc(Cl)c(Cl)c2)C(NC(=O)NC)=N1,1.27,0.11,0.39
O=C(O)C[C@H](NC(=O)CCCNC(=O)c1cccc(-c2ccc(Cl)c(Cl)c2)c1)C(=O)O,-1.37,0.62,1.4
CC(CNC(=O)C(c1cc2ccccc2o1)N1CCN(C(c2ccccc2)c2ccccc2)CC1)c1ccccc1 (stereo unspecified),3.49,3.31,3.92
O=c1cc(NCCCNCc2cc(Cl)cc(Cl)c2OCc2ccccc2)[nH]c2ccccc12,5.54,2.83,4.41
Cc1ccc(N2CCN(C(=O)c3cccc(-c4cncc5nc(-c6ccco6)n(C)c45)c3)CC2)nc1,6.13,5.42,5.39
CC(C)c1sc(N2CCN(C)CC2)nc1C(=O)Nc1ccc(F)cc1C(F)(F)F,5.47,6.04,2.97
Cc1c(C(=O)N2CCc3cc4nccc(N5CCN6CCC[C@H]6C5)c4cc32)cnn1-c1ccc(C#N)cc1,3.57,3.55,2.9
